# From PubChem BioAssay
# ERK AVP inh: blocks ERK signaling stimulated by vasopressin; HEK293-V1b, vasopressin-stimulated pERK AlphaScreen; Potency, µM (titrated, usually from 57.5 µM), for inactives: top-dose activity, negative = inhibition, hits mostly inhibitors; actives 0.99% (n = 72,000); AID 995; further: on the % scale 0 is the no-effect control and ±100 the full control effect; nearly all actives have a fitted effect of over 55% in size
#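 V1b-HEK293 cells; cpd 30 min 37C; 25 nM vasopressin 5 min; lyse 10 min; AlphaScreen beads 5 hr RT. Normalized to DMSO basal and 25 nM vasopressin; AC50 by Hill fit.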
# TSHR agonist: TSH receptor (human) agonism; P16473; HEK293-CNG-TSHR cells (CNG channel as cAMP sensor), membrane potential dye, cAMP; Potency, µM (series often up to 57.1 µM), without a hit: top-dose activation, hits mostly activators; actives 0.48% (n = 73,000); active means well fitted activation curve with a large enough effect in the main read-out, with a control signal flat, not every such curve was filed as active; inconclusive means small, poorly fitted or top-dose-only effect, or a change in a side signal; inactive means no such curve, though single readings can be large or run the other way; % of control where 0% means no effect;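 further: the control signal comes from parental cells without the receptor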
# Target sequence (P16473 whole entry, looked up): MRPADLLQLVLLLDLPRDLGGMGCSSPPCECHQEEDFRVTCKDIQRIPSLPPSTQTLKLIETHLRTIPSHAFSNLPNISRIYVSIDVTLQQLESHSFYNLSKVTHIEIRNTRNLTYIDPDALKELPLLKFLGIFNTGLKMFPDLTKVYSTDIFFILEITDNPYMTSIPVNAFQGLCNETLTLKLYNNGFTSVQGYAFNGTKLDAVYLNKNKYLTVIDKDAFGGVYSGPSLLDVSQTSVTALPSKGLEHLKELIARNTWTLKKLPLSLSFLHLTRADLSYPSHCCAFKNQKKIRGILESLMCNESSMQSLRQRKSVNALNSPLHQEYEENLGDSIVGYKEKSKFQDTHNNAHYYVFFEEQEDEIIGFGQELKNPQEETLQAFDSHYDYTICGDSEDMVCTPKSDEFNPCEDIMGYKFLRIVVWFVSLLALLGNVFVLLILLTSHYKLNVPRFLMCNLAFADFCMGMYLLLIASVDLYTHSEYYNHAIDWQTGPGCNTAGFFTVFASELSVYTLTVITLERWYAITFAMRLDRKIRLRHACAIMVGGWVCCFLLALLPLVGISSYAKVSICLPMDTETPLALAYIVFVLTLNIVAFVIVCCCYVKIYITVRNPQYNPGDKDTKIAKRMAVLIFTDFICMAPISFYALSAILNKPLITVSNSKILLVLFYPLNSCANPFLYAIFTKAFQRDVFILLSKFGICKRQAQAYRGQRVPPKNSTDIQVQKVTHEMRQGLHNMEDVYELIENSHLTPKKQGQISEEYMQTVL
#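 cAMP rise detected as CNG-channel membrane depolarization by fluorescent dye (emission 590 nm), 30 min after compound, following 60 min dye loading containing 100 uM RO 20-1724 at room temperature. Cells: TSHR/CNG HEK 293, with parental CNG HEK 293 as control.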
# CRE-bla Fsk: alters forskolin-stimulated CRE reporter signaling in CHO cells | CHO CRE-bla reporter (cAMP response element driving beta-lactamase), forskolin EC10, beta-lactamase ratio | Potency, µM (doses to about 38.2 µM), inactives show at the top dose activity change, negative = inhibition, usual class: activators | actives 2.5% (n = 71,000) | AID 662; active means well fitted activation curve with a large enough effect in the signal ratio, with a control signal flat, not every such curve was filed as active; inconclusive means small, poorly fitted or top-dose-only effect, or effect the other way, or a change in a side signal; the % refers to the signal ratio; further: % of control where 0% means no effect
#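 Cells were plated overnight at 37 °C, exposed to compound titrations plus EC10 NKH 477 for 3 h, then given CCF4 dye for 2 h at room temperature. Blue/green (460/530 nm) ratio was converted to %Activity and AC50 values calculated.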
# HEK293 cAMP cs: counter-screen for TSHR agonists: cAMP increase in parental HEK293 | parental HEK293 CNG cAMP sensor, membrane potential fluorescence | actives 2.5% (n = 73,000) | AID 938 | Potency, µM (series often up to 57.1 µM), inactives show at the highest dose activation, actives largely listed as activators; further: % of control where 0% means no effect; nearly all actives have a fitted effect of over 55% in size
#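 Counterscreen for endogenous-receptor signalling: CNG-channel HEK 293 cells report cAMP rise by membrane depolarization. After 60 min dye equilibration with 100 uM RO 20-1724, compounds incubated 30 min before bottom-read fluorescence at 590 nm.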
# * marks the source's active call; other numbers are inactive results; i = inactive; ? = inconclusive; nt = not tested or not shown; [ ] = remark or other dose. A selection: hits, their analogues and other compounds. The true share with any hit is near 6%. Unless noted, the call rests on the fitted dose curve; in most records, active means well fitted curve in the direction sought with a large enough effect; inconclusive means small, poorly fitted or top-dose-only effect, or another doubt; inactive means no such curve, though single readings can be large; an effect the other way counts as inactive or inconclusive. Potency means the concentration at half of the fitted maximal effect.
SMILES,ERK AVP inh,TSHR agonist,CRE-bla Fsk,HEK293 cAMP cs
CCC[C@@H]1C[C@@]1(CCC)[C@@H](NC(=O)Oc1ccccc1)c1ccc(C(=O)OC)cc1,5%,12%,-4%,-2%
C[N+](C)([O-])Cc1cc(-c2ccccc2)ccc1O,-3%[11.5 µM],6%[11.4 µM],1%[7.6 µM],6%[11.4 µM]
CCNc1ncc2nc(CCc3ccccc3)c(=O)n(C[C@H]3CCCO3)c2n1,-29%,15%,?,16%
COc1ccccc1-c1nc(S(=O)(=O)c2ccc(Cl)cc2)c(N(C)C)o1,-2%,?,6%,?
C=C(C)Cn1c(SCC#N)nc2ccccc2c1=O,-7%,?,10µM*,?
Cc1nc2scc(-c3cccs3)c2c(=O)n1-n1cccc1,-8%,?,25%,32µM*
COc1ccc(C(=O)Nc2ccccc2C(=O)NCc2ccco2)cc1OC,-28%,nt,?,17%
COC(=O)[C@@]1(Cc2ccc(OC)cc2)[C@H]2c3cc(C(=O)N4CCCC4)n(CCc4ccc(OC)c(Br)c4)c3C[C@H]2CN1C(=O)c1ccccc1,-2%,?,-7%,5µM*
COc1ccc(C(=O)N2CCC[C@@]3(CCN(Cc4ccccc4OC)C3)C2)cc1,8%,?,0%,16µM*
COc1cc(C(=O)Nc2nc(OC)c(-c3ccccc3)c(OC)n2)cc(OC)c1OC,-25%,1%,?,-4%
CCOC(=O)C1CCCN(C(=O)c2cc(=O)c3ccccc3o2)C1 (centres undefined),-21%,0%,?,10%
COc1cccc(NC(=O)/C=C\c2ccc(Cl)cc2)c1,32µM*,?,?,32µM*
O=C(c1ccccc1)c1ccc(OCC(O)CN2CCCCC2)cc1 (centres undefined),-5%,13%,-23%,3%
Cc1ccc(OCc2nn3c(-c4ccco4)nnc3s2)cc1,-8%,?,0%,?
COc1ccc2c(c1)c(CC(=O)O)c(C)n2Cc1ccc(F)cc1,9%,?,-7%,?
O=C(COC(=O)c1cccc(NC(=O)c2ccco2)c1)c1ccc(Br)cc1,16µM*,?,?,?
Cc1noc(C)c1-c1cncnc1NCc1ccccc1,1%,6%,?,6%
COC(=O)N1CCC2(CC1)CCN(c1ccccn1)CC2,-3%,?,-2%,?
CCCCCCC1Cc2cc(OC)c(OC)cc2C(C(C(=O)OCC)C(=O)OCC)O1 (centres undefined),36%[11.5 µM],-1%[11.4 µM],nt,6%[11.4 µM]
Cc1ccc(CCNC(=O)c2coc3nc4ccccc4nc23)cc1,27%,?,?,20µM*
Cc1ccc(-c2nn(C)c(=O)c3ccccc23)cc1S(=O)(=O)N1CCOCC1,?,23%,3.2µM*,10%
CCCn1c(SCC(=O)Nc2ccccc2N2CCCCC2)nc2c1c(=O)n(C)c(=O)n2C,18%,?,?,1µM*
C/C(=N/S(=O)(=O)c1ccc(Cl)c(Cl)c1)OCC(C)(C)C,-2%[11.5 µM],9%[11.4 µM],-11%[7.6 µM],4%[11.4 µM]
O=C(Oc1ccccc1)N1CCC2(CC1)CCN(c1ccccn1)CC2,?,?,-3%,13µM*
COc1ccc2[nH]c3nc(SCc4nnc(-c5ccccc5)o4)nnc3c2c1,-13%,8%,4µM*,19%
SMILES,ERK AVP inh,TSHR agonist,CRE-bla Fsk,HEK293 cAMP cs
Cn1cccc1C(=O)N1CCC[C@@]2(CCN(C(c3ccccc3)c3ccccc3)C2)C1,-6%,?,-8%,10µM*
C[C@H]1C[C@]2(O[C@@H]2C)C(=O)O[C@@H]2CCN(C)C/C=C(/COC(=O)[C@]1(C)O)C2=O,-12%,nt,nt,nt
O=C(c1ccc(Cl)s1)N1CCc2ccccc21,2%,16µM*,9%,27%
COCCCn1c2nc3ccccc3nc2c2c(=O)n(-c3ccccc3OC)cnc21,3%,9%,4µM*,3%
CCCOn1nnnc1-c1ccccc1,-19%,2%,3%,0%
COc1ccccc1N1CCN(C(=O)CSc2nc(C)c(Cc3ccccc3)c(=O)[nH]2)CC1,13%,?,6%,25µM*
CCCCCCNc1cc2n(c(=O)n1)CCc1cc(OC)c(OC)cc1-2,?,nt,2µM*,1%
O=C(O)c1ccc(NS(=O)(=O)c2ccsc2C(=O)O)c(O)c1,-11%,-1%,nt,15%
Cc1ccc(-c2nc(CS(=O)(=O)CC(=O)N3CCCCCC3)c(C)o2)cc1,-13%,?,13%,?
COc1ccccc1NC(=O)c1ccc(-c2ccccc2F)o1,-4%,?,?,25µM*
Cc1ccc(C2C=C(c3ccc4c(c3)OCO4)Nc3ncnn32)cc1 (centres undefined),30%,nt,?,26%
COc1cc(C2=NOC(C(=O)N3CCCc4ccccc43)C2)cc(OC)c1OC (centres undefined),-8%,?,13µM*,?
C/C(=N\NC(=O)c1ccncc1)c1ccc2ccccc2c1O,7%[11.5 µM],4%[11.4 µM],-22%[7.6 µM],-11%[11.4 µM]
O=c1c(-c2ccccc2)nc2cnc(N3CCOCC3)nc2n1Cc1cccs1,68%,13%,?,14%
CC1=C(C(=O)OCc2ccccc2)C(c2ccc([N+](=O)[O-])cc2)NC(=O)N1CCCCCC(=O)O (centres undefined),8%,-4%,10µM*,24%
Cc1ccccc1Cn1cc(S(=O)(=O)CC(=O)N2CCCCC2)c2ccccc21,13%,?,2%,32µM*
COc1cccc(-c2nc(NCc3ccc(OC)cc3OC)c3ccccc3n2)c1,-14%,?,19%,?
COc1ccc(-c2nnc3sc(-c4cccs4)nn23)cc1OC,?,13%,2.5µM*,17%
CCOC(=O)CSc1nc2ccccc2c(=O)n1Cc1ccco1,-13%,?,14%,?
CCOC(=O)C1=C(C)Nc2nc(C)nn2C1c1ccc(OC)c(OC)c1 (centres undefined),0%,?,?,1.6µM*
CCOC(=O)C(C)Sc1nc2c(c(=O)[nH]c(=O)n2C)n1Cc1ccc(Cl)cc1 (centres undefined),nt,6%[11.4 µM],?,5%
CC1CCCN(c2nc3ccsc3c(=O)s2)C1 (centres undefined),19%,?,?,25µM*
COc1cccc(-c2cncnc2N(C)Cc2ccco2)c1,-4%,8%,-14%,0%
O=C(O)/C(Cc1ccc([N+](=O)[O-])cc1)=N/O,-17%[11.5 µM],-1%[11.4 µM],-1%[7.6 µM],10%[11.4 µM]
CCC(c1nnnn1Cc1ccc2c(c1)OCO2)N1CCN(c2ccccc2)CC1 (centres undefined),10%,?,-4%,16µM*
O=c1oc2ccccc2n1CSc1nc2ccccc2s1,101%,?,?,25µM*
